Assay results: PubChem BioAssay AID1159580 (chemical genetic matrix, 2015)
Where “and” joins values, the source holds several entries; their conditions need not be identical. Equal values may be shown once. Out of some 5,500 compounds screened, about 2,000 (36%) were called active. Another 18% or so got no clear call; they are omitted. No stated cut-off is given here; in the data, active means normalized growth mostly below about 0.91 (no sharp cut-off); inconclusive means no clear call, values can overlap the other calls; inactive means mostly above about 0.92. The list shows a part of the results.

Assay: chemical genetic growth profiling, strain panel (AID 1159580);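 further: tested at 20 µM; growth read once vehicle control cultures reached saturation at 30 °C; 1 = growth at the plate median or of vehicle wells; lower values mean less growth of the strain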
Conditions: S. cerevisiae deletion strains, growth OD

Measured: normalized growth

CC(=O)[O][Hg][c]1ccccc1
active: locus YAL013W, strain DEP1, active compounds read low 0.0588 | locus YAL021C, strain ccr4, active compounds read low 0.0671 | locus YAL026C, strain drs2, active compounds read low 0.0633 | locus YAL030W, strain snc1, active compounds read low 0.0569 | locus YBL061C, strain skt5, active compounds read low 0.0592 | locus YBR009C, strain hhf1, active compounds read low 0.066 | locus YBR021W, strain FUR4, active compounds read low 0.089 | locus YBR023C, strain chs3, active compounds read low 0.0614 | locus YBR171W, strain sec66, active compounds read low 0.0817 | locus YBR229C, strain ROT2, active compounds read low 0.0467 | locus YBR231C, strain swc5, active compounds read low 0.0619 | locus YBR279W, strain paf1, active compounds read low 0.0597 | locus YCL011C, strain gbp2, active compounds read low 0.0585 | locus YCL016C, strain dcc1, active compounds read low 0.0648 | locus YCL029C, strain bik1, active compounds read low 0.0611 | locus YCL061C, strain MRC1, active compounds read low 0.066 | locus YCL069W, strain vba3, active compounds read low 0.062 | locus YCR088W, strain abp1, active compounds read low 0.0606 | locus YDL005C, strain med2, active compounds read low 0.0736 | locus YDL035C, strain GPR1, active compounds read low 0.0539 | locus YDL040C, strain nat1, active compounds read low 0.0587 | locus YDL074C, strain BRE1, active compounds read low 0.0962 | locus YDL101C, strain DUN1, active compounds read low 0.0592 | locus YDL134C, strain PPH21, active compounds read low 0.0501 | locus YDL185W, strain tfp1, active compounds read low 0.0588 | locus YDL192W, strain arf1, active compounds read low 0.0622 | locus YDR001C, strain nth1, active compounds read low 0.0585 | locus YDR069C, strain doa4, active compounds read low 0.063 | locus YDR101C, strain arx1, active compounds read low 0.0626 | locus YDR137W, strain rgp1, active compounds read low 0.0849 | locus YDR150W, strain NUM1, active compounds read low 0.0584 | locus YDR159W, strain sac3, active compounds read low 0.0919 | locus YDR162C, strain NBP2, active compounds read low 0.0545 | locus YDR195W, strain ref2 0.124 | locus YDR297W, strain sur2, active compounds read low 0.0565 | locus YDR318W, strain mcm21, active compounds read low 0.0644 | locus YDR334W, strain swr1, active compounds read low 0.0648 | locus YDR335W, strain msn5, active compounds read low 0.0613 | locus YDR388W, active compounds read low 0.0584 | locus YDR392W, strain spt3, active compounds read low 0.1 | locus YDR502C, strain sam2, active compounds read low 0.0611 | locus YEL003W, strain gim4, active compounds read low 0.0567 | locus YEL037C, strain rad23, active compounds read low 0.0594 | locus YEL061C, strain CIN8 (second series), active compounds read low 0.0646 | locus YEL061C, strain CIN8, active compounds read low 0.0509 | locus YER015W, strain faa2, active compounds read low 0.0603 | locus YER016W, strain bim1, active compounds read low 0.0596 | locus YER110C, active compounds read low 0.079 | locus YER111C, strain swi4, active compounds read low 0.0727 | locus YER155C, strain BEM2 (second series), active compounds read low 0.0919 | locus YER155C, strain BEM2, active compounds read low 0.066 | locus YER167W, strain BCK2, active compounds read low 0.0545 | locus YFR010W, strain ubp6, active compounds read low 0.0677 | locus YGL078C, strain dbp3, active compounds read low 0.0571 | locus YGL086W, strain mad1, active compounds read low 0.0571 | locus YGL167C, strain pmr1, active compounds read low 0.073 | locus YGL173C, strain kem1, active compounds read low 0.0683 | locus YGL227W, strain vid30, active compounds read low 0.0651 | locus YGL240W, strain doc1, active compounds read low 0.077 | locus YGL248W, strain PDE1, active compounds read low 0.0503 | locus YGL253W, strain hxk2, active compounds read low 0.055 | locus YGR078C, strain PAC10, active compounds read low 0.0552 | locus YGR135W, strain pre9, active compounds read low 0.0651 | locus YGR229C, strain SMI1, active compounds read low 0.0631 | locus YGR252W, strain gcn5, active compounds read low 0.166 | locus YHR013C, strain ard1, active compounds read low 0.105 | locus YHR027C, strain rpn1, active compounds read low 0.0615 | locus YHR030C, strain SLT2, active compounds read low 0.0511 and 0.112 | locus YHR079C, strain IRE1 (second series), active compounds read low 0.0572 | locus YHR079C, strain IRE1, active compounds read low 0.12 | locus YHR094C, strain hxt1, active compounds read low 0.0582 | locus YHR129C, strain ARP1, active compounds read low 0.0567 | locus YHR142W, strain chs7, active compounds read low 0.0763 | locus YHR200W, strain rpn10, active compounds read low 0.0605 | locus YIL066C, strain RNR3, active compounds read low 0.059 | locus YIL073C, strain SPO22, active compounds read low 0.112 | locus YIL125W, strain kgd1, active compounds read low 0.0567 | locus YIR030C, strain dcg1, active compounds read low 0.0603 | locus YJL092W, strain hpr5, active compounds read low 0.0589 | locus YJL095W, strain BCK1 (second series), active compounds read low 0.0569 | locus YJL095W, strain BCK1, active compounds read low 0.0577 and 0.107 | locus YJL115W, strain asf1, active compounds read low 0.0743 | locus YJL129C, strain trk1, active compounds read low 0.0912 | locus YJL134W, strain LCB3, active compounds read low 0.0514 | locus YJL154C, strain vps35, active compounds read low 0.0614 | locus YJL164C, strain tpk1, active compounds read low 0.0658 | locus YJL166W, strain qcr8, active compounds read low 0.0602 | locus YJL168C, strain set2, active compounds read low 0.0596 | locus YJL187C, strain SWE1 (second series), active compounds read low 0.0495 | locus YJL187C, strain SWE1, active compounds read low 0.0566 | locus YJR043C, strain POL32, active compounds read low 0.069
